This note sets out measurements from PubChem BioAssay (NCATS).

Assay [1] in a line: AP1 Signaling Pathway (AID 357; active = well fitted curve in either direction with a large enough effect, not every such curve was filed as active;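 also: ME-180 reporter cells stimulated with EGF at its EC50 level; % is scaled to controls: 0 for no effect and ±100 for the full control effect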). Particulars: ME-180 AP-1-bla reporter, EGF-induced, beta-lactamase ratio, 5 h. The essentials: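 Modulation of EGF-driven AP-1 transcription was assessed with a beta-lactamase reporter in ME-180 cells. Compound and EC50 EGF were co-incubated 5 hours at 37 °C before 2.5-hour CCF4 loading at room temperature and dual-emission reading.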
The target of assay [2] is Cytochrome P450 1A2 (Homo sapiens) (UniProt P05177). Briefly: p450-cyp1a2 (AID 410; calls by dose curve; also: potency is read from the fitted curve at half-maximal effect). Summed up:
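Inhibition was calculated relative to 57 uM furafylline (full inhibition). The reaction used human CYP1A2 at 20nM with Luciferin-ME at its Km, 100uM, driven by an NADPH-regenerating system for 60 min at room temperature.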

Assay [3] is described as follows: Stat Signaling Pathway (AID 446; active = well fitted curve in either direction with a large enough effect, not every such curve was filed as active;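 also: ME-180 cervical cancer cells given 40 pM IL-6 alongside compound; SIE-controlled beta-lactamase reporter measured as 460/530 nm FRET emission ratio; % is scaled to controls: 0 for no effect and ±100 for the full control effect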). Particulars: ME-180 SIE beta-lactamase reporter, IL-6 stimulated, 5 h. The essentials: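 Screening format detects activators and inhibitors alike: ME-180 SIE-bla cells stimulated at 40 pM IL-6 for 5 hrs with compound, then dual-emission beta-lactamase read at 405 nm excitation.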
In assay [4] the target is Glucocorticoid receptor (Homo sapiens) (UniProt P04150). Briefly: GR-GFP Redistribution (AID 450;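 active = compounds whose dose series gives a full or clear partial fitted curve of increased nuclear translocation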; also: potency is read from the fitted curve at half-maximal effect). Particulars: U2OS GR-GFP nuclear translocation, laser cytometry, 2 h.
Glucocorticoid receptor (Homo sapiens), sequence (P04150 whole entry, looked up, the tested form may be a part): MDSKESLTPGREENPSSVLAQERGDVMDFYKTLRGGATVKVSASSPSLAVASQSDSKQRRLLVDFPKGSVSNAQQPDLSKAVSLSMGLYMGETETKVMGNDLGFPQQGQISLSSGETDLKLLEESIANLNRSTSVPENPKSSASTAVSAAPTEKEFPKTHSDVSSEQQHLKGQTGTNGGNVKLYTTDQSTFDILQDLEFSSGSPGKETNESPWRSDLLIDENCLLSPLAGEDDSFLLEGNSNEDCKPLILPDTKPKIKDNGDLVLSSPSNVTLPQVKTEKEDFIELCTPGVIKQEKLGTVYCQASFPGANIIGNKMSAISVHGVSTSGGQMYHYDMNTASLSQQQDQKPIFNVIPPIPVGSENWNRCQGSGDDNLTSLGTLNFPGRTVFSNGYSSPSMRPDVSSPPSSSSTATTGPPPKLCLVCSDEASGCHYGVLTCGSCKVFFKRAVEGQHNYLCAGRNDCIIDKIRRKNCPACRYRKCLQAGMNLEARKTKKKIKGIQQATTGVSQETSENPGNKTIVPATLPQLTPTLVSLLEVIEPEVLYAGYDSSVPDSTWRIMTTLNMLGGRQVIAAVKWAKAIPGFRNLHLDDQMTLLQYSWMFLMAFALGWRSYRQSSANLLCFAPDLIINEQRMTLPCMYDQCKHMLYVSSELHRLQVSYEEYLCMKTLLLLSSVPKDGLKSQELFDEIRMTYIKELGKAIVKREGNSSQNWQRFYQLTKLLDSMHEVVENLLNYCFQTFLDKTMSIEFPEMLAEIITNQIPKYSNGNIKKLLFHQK
The target is the same in assay [5]. Briefly: GR-EFC Redistribution (AID 451; calls by dose curve; also: potency is read from the fitted curve at half-maximal effect). Particulars: CHO-K1 GR-EFC translocation, beta-gal luminescence, 2 h. The essentials: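 Translocation of GR-ED fusion to nuclear EA restores b-gal, read by luminescence after 1 h room-temperature detection. Engineered CHO-K1 biosensor cells, 1,000/well, exposed 2 h at 37 C to titrations up to 46 uM final.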
For assay [6], the target named is Mitogen-activated protein kinase 10 (Mus musculus) (UniProt Q61831). Briefly: JNK3 AlphaScreen Assay (AID 530; active = well fitted curve in either direction with a large enough effect, not every such curve was filed as active;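 also: kinase came from lysate of stimulated human HepG2 cells; signal reports phosphorylation of biotinylated GST-cJun 1-79 at Ser73 with 10 µM ATP; % is scaled to controls: 0 for no effect and ±100 for the full control effect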). Summed up:
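Room-temperature AlphaScreen kinase assay; pre-activated HepG2 lysate as JNK3 source, biotin-GST-cJun(1-79) substrate, 10 uM ATP, compound 15 min preincubation.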
On the technique in general: In Alpha technology, singlet oxygen from a donor bead excites a nearby acceptor bead.

The target of assay [7] is 3',5'-cyclic-AMP phosphodiesterase 4B (Homo sapiens) (UniProt Q07343). Briefly: qHTS Assay for Inhibitors of PDE-IV (AID 607; active = well fitted activation curve with a large enough effect in the main read-out, with a control signal flat, not every such curve was filed as active; also: % of control where 0% means no effect). The essentials:
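The readout is membrane depolarisation from a cAMP-sensing CNG channel, detected with a potential dye at ex 535/em 590. Cells were HEK293-derived (endogenous PDE-IV) at 1000 cells/well, titrated up to 22.9 uM final.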
Background: Quantitative high-throughput screening tests each substance at several concentrations.

In assay [8] the target is Guanine nucleotide-binding protein G(i) subunit alpha-1 (Homo sapiens) (UniProt P63096). Briefly: qHTS Assay for Inhibitors of RGS12 GoLoco Motif Activity (Green Fluorophore) (AID 879).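 Also: 0% = labeled peptide with Gαi1 and full inhibition = labeled peptide alone without protein; negative values mean loss of peptide binding seen as reduced polarization.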 Summed up:
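Fluorescence polarization assay: 50 nM Gαi1 with 10 nM FITC-labeled RGS12 GoLoco peptide in 10 mM Tris pH 7.5, 150 mM NaCl, 0.1 mM GDP, 0.05% NP40, 10 min at room temperature with compound.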

Assay [9] concerns the target Cytochrome P450 3A4 (Homo sapiens) (UniProt P08684). Briefly: qHTS Assay for Inhibitors and Substrates of Cytochrome P450 3A4 (AID 884). Also: nearly all actives have a fitted effect of over 50% in size. Also: potency is read from the fitted curve at half-maximal effect. The essentials:
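20 nM human CYP3A4 with 25 uM Luciferin-PPXE (at KM) in 200 mM KPO4, preincubated 10 min with compound; NADPH regeneration started a 60 min RT reaction. Luciferin detected by luminescence, normalized to 57 uM ketoconazole as full inhibition.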

Assay [10] addresses Cytochrome P450 2C19 (Homo sapiens) (UniProt P33261). Briefly: qHTS Assay for Inhibitors and Substrates of Cytochrome P450 2C19 (AID 899). Also: nearly all actives have a fitted effect of over 60% in size. Also: potency is read from the fitted curve at half-maximal effect. The essentials:
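Luminescence readout of luciferin formed from 10uM Luciferin-H EGE (KM level) by 5 nM CYP2C19 in 50mM KPO4. 60 min NADPH-driven reaction at 37C after 10 min compound preincubation; data scaled to 57uM ketoconazole inhibition.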

The target of assay [11] is Pyruvate kinase (Leishmania mexicana) (UniProt Q27686). Briefly: qHTS Validation Assay for Inhibitors of Leishmania Mexicana Pyruvate Kinase (AID 945).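 Also: 0% = DMSO only neutral control wells.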 The essentials: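 The enzyme is a highly purified E451W mutant of LmPYK used at 0.2 nM. It converts 0.5 mM PEP and 0.1 mM ADP over 1 h at room temperature; product ATP is quantified by luciferase luminescence relative to DMSO controls.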
Pyruvate kinase (Leishmania mexicana), sequence (Q27686 2-499 E452W): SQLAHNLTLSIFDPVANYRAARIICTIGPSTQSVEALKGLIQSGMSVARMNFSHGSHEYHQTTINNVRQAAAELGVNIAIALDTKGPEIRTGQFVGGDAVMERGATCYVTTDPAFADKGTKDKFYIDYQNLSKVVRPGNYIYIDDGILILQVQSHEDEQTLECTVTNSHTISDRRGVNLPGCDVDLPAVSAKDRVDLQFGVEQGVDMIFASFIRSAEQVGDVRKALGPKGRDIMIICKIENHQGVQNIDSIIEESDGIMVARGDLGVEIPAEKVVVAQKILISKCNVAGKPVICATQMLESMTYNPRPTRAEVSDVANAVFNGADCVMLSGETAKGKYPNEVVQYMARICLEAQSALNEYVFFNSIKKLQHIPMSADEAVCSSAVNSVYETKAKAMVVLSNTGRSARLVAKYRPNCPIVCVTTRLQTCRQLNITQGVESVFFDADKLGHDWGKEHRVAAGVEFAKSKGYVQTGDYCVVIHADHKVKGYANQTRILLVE

The target of assay [12] is Pyruvate kinase PKM (Homo sapiens) (UniProt P14618). Briefly: qHTS Assay for Activators of Human Muscle Pyruvate Kinase (AID 954; active = well fitted curve in the direction sought with a large enough effect, not every such curve was filed as active;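 also: 0% = uninhibited enzyme and -100% = no enzyme or full thiadiazolimine inhibition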). Summed up: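 Reaction: 0.1 nM purified PKM2 with 0.5 mM phosphoenolpyruvate and 0.1 mM ADP, room temperature, 1 h. Readout: luciferase-based ATP luminescence after stop reagent. Activators judged against a 0.3 nM enzyme column.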
In assay [13] the target is alpha-glucosidase (Oryza sativa, rice) (UniProt Q653V4). Briefly: Counterscreen for Glucocerebrosidase Inhibitors: qHTS Assay for Rice alpha-Glucosidase at pH 5.0 (AID 997).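 Also: 0% = full activity with enzyme and -100% = basal without enzyme.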 The essentials: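 Rice alpha-glucosidase (4 nM final) with 400 uM 4-methylumbelliferyl-alpha-D-glucopyranoside in citrate buffer pH 5.0, 20 min at room temperature, stopped at pH 10; fluorescence 365/440 nm, compounds 0.7 nM–77 uM, AC50 from Hill fits.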

The nature of assay [14]: qHTS Assay for Lipid Storage Modulators (AID 1519; calls by dose curve). Particulars: Drosophila S3 cells, BODIPY lipid droplet/cell ratio, laser cytometry, cells loaded with oleic acid; for activity change, negative = inhibition: at 25.7 µM (top of the series). The essentials:
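Cells seeded at 5,000 per well were treated with compounds over a concentration series and loaded with oleic acid (400 uM, as added). Lipid droplet fluorescence (488 nm excitation, 500-530 nm channel) was read by laser-scanning cytometry and normalized to 20 uM Triacsin C.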

Assay [15] concerns Zika virus NS2B-NS3 protease. Briefly: Primary screen GU AMC qHTS for Zika virus inhibitors (AID 1347154).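 Also: 0% = no-inhibitor control and -100% = no-enzyme control; nearly all actives have a fitted effect of over 70% in size.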 Summed up:
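Fluorogenic AMC-substrate cleavage by noncovalent NS2B-NS3 protease complex (25 nM, pH 8.0 Tris buffer with Tween 20) followed for 15 minutes at room temperature (~20% conversion). Percent inhibition from ex340/em450 signal change, fitted by 4-parameter Hill equation.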

In assay [16] the target is Cytochrome P450 3A4 (Homo sapiens) (UniProt P08684). Briefly: qHTS Assay for Activators of Cytochrome P450 3A4 (AID 885). Also: nearly all actives have a fitted effect of over 65% in size. The essentials: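 Steps: enzyme/substrate mix dispensed; compound added, 10 min RT; NADPH regeneration solution added, 60 min RT; luciferin detection buffer stops reaction; 20 min later luminescence measured.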
Cytochrome P450 3A4 (Homo sapiens), sequence (P08684 whole entry, looked up): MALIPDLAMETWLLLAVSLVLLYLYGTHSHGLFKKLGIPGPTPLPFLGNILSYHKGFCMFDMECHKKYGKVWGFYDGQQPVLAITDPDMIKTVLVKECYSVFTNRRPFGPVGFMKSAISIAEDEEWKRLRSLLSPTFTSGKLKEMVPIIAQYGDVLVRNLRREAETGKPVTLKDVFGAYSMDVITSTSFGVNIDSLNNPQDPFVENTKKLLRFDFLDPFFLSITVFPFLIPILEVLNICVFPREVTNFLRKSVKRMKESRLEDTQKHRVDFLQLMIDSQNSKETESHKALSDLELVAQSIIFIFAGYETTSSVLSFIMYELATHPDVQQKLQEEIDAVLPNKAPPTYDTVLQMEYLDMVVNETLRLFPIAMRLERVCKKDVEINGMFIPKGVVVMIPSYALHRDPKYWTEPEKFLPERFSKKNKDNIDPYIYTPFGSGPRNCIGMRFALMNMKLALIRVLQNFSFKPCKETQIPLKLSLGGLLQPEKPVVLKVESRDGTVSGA
The nature of assay [17]: Primary qHTS for small molecule stabilizers of the endoplasmic reticulum resident proteome: Secreted ER Calcium Modulated Protein (SERCaMP) assay (AID 1508630). Also: % is scaled to controls: 0 for no effect and ±100 for the full control effect. The essentials: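 GLuc-SERCaMP-expressing SH-SY5Y cells, pretreated 16 h with compound, are challenged with thapsigargin to empty ER calcium stores; after 4 h, coelenterazine is added directly to the medium and luminescence is imaged.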

Assay [18] can be described thus: NFAT Signaling Pathway (AID 444; active = well fitted curve in either direction with a large enough effect, not every such curve was filed as active). Particulars: Jurkat NFAT-bla M1, carbachol, beta-lactamase ratio, 5 h. The essentials: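 Read-out: CCF4 FRET ratio (460 nm/530 nm) after 1 h RT dye loading, used for %activity and AC50 from titration series. Cells: Jurkat NFAT-β-lactamase/M1 line, treated with compound plus 1 uM carbachol for 5 h, 37 °C.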
Assay [19] addresses Cytochrome P450 2C9 (Homo sapiens) (UniProt P11712). Briefly: qHTS Assay for Inhibitors and Substrates of Cytochrome P450 2C9 (AID 883). Also: % is scaled to controls: 0 for no effect and ±100 for the full control effect; nearly all actives have a fitted effect of over 60% in size. The essentials: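 Luminescent read-out of deoxyluciferin hydroxylation, normalized to 57uM sulphaphenazole (AC100). Reaction: 10nM enzyme, 100uM Luciferin-H (equal to KM), 25mM KPO4, 10 min compound preincubation, then 60 min with NADPH regeneration, both at 37C.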

Assay [20] has as its target Cytochrome P450 2D6 (Homo sapiens) (UniProt P10635). Briefly: qHTS Assay for Inhibitors and Substrates of Cytochrome P450 2D6 (AID 891). Also: potency is read from the fitted curve at half-maximal effect; nearly all actives have a fitted effect of over 60% in size. The essentials:
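Human CYP2D6 (5 nM) with 30 uM Luciferin-ME EGE (at Km) in 100 mM KPO4, compound preincubated 10 min, then NADPH regeneration system for 60 min at room temperature. Luciferin read by luminescence; normalized to 1.43 uM quinidine.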

The nature of assay [21]: qHTS Assay for Identification of Small Molecule Agonists for Thrombopoietin (TPO) Signaling Pathway (AID 917). Also: % is scaled to controls: 0 for no effect and ±100 for the full control effect. The essentials:
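Reporter: GpIIb promoter–luciferase in murine Ba/F3 expressing human TPO receptor. Pre-starved of IL-3 overnight; compounds with 26 pM TPO, 24 hrs, 37 C/5% CO2; luminescence read.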

Assay [22] has as its target Muscarinic acetylcholine receptor M1 (Rattus norvegicus) (UniProt P08482). Briefly: qHTS Assay for Antagonists of Acetylcholine Muscarinic M1 Receptor: Measurement of IP-One Response (AID 944). Also: nearly all actives have a fitted effect of over 75% in size. The essentials:
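Steps: plate transfected CHO-M1 cells overnight; add test compound, 10 min; add carbachol (200 nM, EC80) in stimulation buffer with LiCl; incubate 30 min; add labelled IP1 tracer and anti-IP1 antibody in lysis buffer; read HTRF after 10 min.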

The target in assay [23] is Alpha-galactosidase A (Homo sapiens) (UniProt P06280). Briefly: Counterscreen for Glucocerebrosidase Inhibitors: qHTS Assay for Human alpha-Galactosidase at pH 4.5 (AID 992). Also: 0% is about no effect. Summed up: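 Concentration-response curves (0.7 nM to 77 uM final) were modeled with the Hill equation to give AC50. Reactions: 2 nM enzyme, 80 uM fluorogenic alpha-galactoside, pH 4.5 citric acid buffer, 20 min, room temperature.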
(In general: A counterscreen serves to expose hits that act by an unwanted route or on another target.)

Assay [24] has as its target Ubiquitin carboxyl-terminal hydrolase 1 (Homo sapiens) (UniProt O94782). Briefly: Inhibitors of USP1/UAF1: Pilot qHTS (AID 504865).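 Also: rhodamine fluorescence freed from ubiquitin-rhodamine substrate followed over time; top concentration of the series differs between compounds; % is scaled to controls: 0 for no effect and ±100 for the full control effect; nearly all actives have a fitted effect of over 35% in size.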 The essentials:
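Deubiquitinase activity followed as kinetic rhodamine fluorescence release from 150 nM Ub-Rho. 1 nM USP1/UAF1 with compound, after 15 min room-temperature preincubation, in HEPES pH 7.8 buffer containing TCEP, EDTA, BSA and Tween-20.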

Assay [25] deals with DNA dC->dU-editing enzyme APOBEC-3G (Homo sapiens) (UniProt Q9HC16). Briefly: qHTS for inhibitors of Vif-A3G interactions: Validation (AID 588379). Also: 0% is about no effect. Summed up: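 HeLa cells stably expressing Vif and A3G-eYFP, 700 cells/well, incubated overnight at 37 deg C, then exposed to compound overnight at 37 deg C. Inhibition of Vif-mediated degradation read as increased yellow fluorescence (Ex 488/Em 500-530) by laser-scanning cytometry.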

Assay [26] deals with Rap guanine nucleotide exchange factor 3 (Homo sapiens) (UniProt O95398). Briefly: Confirmatory qHTS for agonist of cAMP-regulated guanine nucleotide exchange factor 3 (EPAC1) (AID 1645881).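 Also: EPAC1 catalysed release of BODIPY-GDP from Rap1B seen as fluorescence loss; 100% = effect of cAMP agonist control; nearly all actives have a fitted effect of over 75% in size.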
For assay [27], the target named is Rap guanine nucleotide exchange factor 4 (Homo sapiens) (UniProt Q8WZA2). Briefly: Confirmatory qHTS for agonist of cAMP-regulated guanine nucleotide exchange factor 4 (EPAC2) (AID 1645884).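 Also: nucleotide exchange releases bodipy-GDP from Rap1 and this lowers its fluorescence; % is scaled to controls: 0 for no effect and ±100 for the full control effect; nearly all actives have a fitted effect of over 65% in size.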
The mark [28] stands for this setting: measured here: cell count channel max response.
Where [29] appears, read: measured here: lipid channel max response.

Values joined by “and” are separate entries in the source; they are usually repeats but may differ in a detail not shown here. Equal values may be shown once. Records with an inconclusive call do not appear. Active and inactive are the calls of the source. Unless noted, calls follow the shape of the dose curve; as a rule, active = well fitted curve in the direction sought with a large enough effect; inconclusive = small, poorly fitted or top-dose-only effect, or another doubt; inactive = no such curve, though single readings can be large; an effect the other way counts as inactive or inconclusive.

3',5'-cyclic-AMP phosphodiesterase 4B (Homo sapiens), sequence (Q07343 whole entry, looked up): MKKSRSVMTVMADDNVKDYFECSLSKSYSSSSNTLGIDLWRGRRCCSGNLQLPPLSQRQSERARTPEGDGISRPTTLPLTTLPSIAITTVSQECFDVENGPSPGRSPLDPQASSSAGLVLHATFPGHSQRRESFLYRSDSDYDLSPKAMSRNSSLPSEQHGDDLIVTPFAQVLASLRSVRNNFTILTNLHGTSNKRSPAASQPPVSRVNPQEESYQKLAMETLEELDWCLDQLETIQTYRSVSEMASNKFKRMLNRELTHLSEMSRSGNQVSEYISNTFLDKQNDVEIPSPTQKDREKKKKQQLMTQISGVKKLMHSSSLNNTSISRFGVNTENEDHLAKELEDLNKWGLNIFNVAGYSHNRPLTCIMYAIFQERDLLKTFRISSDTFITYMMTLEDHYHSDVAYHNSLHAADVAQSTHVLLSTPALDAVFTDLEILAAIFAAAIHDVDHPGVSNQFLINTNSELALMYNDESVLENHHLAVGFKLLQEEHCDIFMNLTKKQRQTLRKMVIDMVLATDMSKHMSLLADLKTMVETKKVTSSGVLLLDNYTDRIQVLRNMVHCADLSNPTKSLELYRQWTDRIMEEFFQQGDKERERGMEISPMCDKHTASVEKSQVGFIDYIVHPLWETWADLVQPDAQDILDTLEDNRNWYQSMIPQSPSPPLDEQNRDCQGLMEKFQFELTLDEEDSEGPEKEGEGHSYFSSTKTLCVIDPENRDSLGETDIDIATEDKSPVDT
Cytochrome P450 2D6 (Homo sapiens), sequence (P10635 whole entry, looked up): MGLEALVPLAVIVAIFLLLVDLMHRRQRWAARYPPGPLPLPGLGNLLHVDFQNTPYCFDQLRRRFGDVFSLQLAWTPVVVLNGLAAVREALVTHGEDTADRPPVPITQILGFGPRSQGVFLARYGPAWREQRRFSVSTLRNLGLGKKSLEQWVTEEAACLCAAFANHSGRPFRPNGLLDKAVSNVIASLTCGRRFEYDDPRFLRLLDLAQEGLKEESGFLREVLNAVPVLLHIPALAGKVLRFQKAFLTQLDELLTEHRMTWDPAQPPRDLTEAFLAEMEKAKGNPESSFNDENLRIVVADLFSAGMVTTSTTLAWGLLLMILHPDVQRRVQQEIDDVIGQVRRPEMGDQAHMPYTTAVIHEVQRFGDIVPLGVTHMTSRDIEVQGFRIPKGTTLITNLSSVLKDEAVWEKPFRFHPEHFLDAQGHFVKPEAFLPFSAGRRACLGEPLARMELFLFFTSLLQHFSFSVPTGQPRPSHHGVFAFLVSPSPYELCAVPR
Cytochrome P450 1A2 (Homo sapiens), sequence (P05177 whole entry, looked up): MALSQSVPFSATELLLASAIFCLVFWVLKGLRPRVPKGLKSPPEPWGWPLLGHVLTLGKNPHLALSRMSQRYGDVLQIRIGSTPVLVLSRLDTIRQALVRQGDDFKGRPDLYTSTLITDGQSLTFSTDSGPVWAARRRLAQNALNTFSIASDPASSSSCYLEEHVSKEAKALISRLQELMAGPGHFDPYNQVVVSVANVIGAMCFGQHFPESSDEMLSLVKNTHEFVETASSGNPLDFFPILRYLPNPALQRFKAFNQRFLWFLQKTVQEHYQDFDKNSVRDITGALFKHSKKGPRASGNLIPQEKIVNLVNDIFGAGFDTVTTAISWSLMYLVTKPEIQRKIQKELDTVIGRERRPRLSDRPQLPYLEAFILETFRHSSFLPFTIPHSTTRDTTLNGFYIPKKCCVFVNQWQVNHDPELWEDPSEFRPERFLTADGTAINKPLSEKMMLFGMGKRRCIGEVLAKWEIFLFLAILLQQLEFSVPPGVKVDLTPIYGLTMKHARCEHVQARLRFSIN
Cytochrome P450 2C19 (Homo sapiens), sequence (P33261 whole entry, looked up): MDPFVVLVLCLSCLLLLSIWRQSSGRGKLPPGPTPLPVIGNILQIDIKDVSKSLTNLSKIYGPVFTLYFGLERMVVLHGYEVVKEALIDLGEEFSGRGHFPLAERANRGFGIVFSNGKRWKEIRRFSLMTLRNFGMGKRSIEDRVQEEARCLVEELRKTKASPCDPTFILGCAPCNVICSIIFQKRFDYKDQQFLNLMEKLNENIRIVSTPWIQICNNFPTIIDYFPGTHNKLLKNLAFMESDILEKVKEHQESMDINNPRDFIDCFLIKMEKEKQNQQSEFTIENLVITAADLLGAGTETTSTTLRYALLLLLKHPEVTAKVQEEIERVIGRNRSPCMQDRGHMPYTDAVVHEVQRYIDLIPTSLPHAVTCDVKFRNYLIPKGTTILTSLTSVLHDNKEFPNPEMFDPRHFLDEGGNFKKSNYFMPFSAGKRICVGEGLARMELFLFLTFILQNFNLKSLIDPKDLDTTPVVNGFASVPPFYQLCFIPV
Guanine nucleotide-binding protein G(i) subunit alpha-1 (Homo sapiens), sequence (P63096 whole entry, looked up): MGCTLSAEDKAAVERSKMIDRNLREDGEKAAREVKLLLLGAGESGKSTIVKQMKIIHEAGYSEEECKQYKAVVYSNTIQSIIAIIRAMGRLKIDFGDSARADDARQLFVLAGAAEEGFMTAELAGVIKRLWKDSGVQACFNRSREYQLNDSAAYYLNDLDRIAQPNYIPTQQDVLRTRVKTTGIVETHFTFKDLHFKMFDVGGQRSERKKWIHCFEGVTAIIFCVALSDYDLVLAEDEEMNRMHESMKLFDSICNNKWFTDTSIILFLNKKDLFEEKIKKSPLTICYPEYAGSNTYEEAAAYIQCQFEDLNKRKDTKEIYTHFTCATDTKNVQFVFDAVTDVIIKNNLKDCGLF
Cytochrome P450 2C9 (Homo sapiens), sequence (P11712 whole entry, looked up): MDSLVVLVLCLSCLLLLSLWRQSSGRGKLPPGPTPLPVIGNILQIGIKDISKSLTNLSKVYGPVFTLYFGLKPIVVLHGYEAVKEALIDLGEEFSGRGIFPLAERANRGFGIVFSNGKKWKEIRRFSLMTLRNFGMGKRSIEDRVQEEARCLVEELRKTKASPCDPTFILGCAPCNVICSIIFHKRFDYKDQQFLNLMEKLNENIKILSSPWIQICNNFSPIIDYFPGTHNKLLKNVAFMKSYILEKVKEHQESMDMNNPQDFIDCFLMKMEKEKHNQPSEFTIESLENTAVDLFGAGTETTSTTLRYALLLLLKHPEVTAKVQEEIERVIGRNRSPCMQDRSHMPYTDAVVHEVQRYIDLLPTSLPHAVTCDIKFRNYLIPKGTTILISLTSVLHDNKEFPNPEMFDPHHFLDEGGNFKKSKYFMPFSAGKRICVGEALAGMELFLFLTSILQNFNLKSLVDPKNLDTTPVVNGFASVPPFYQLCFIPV

With `Fc1ccc(C(c2ccc(F)cc2)N2CCN(C/C=C\c3ccccc3)CC2)cc1`, the activity change, negative = inhibition in [1] (at 17.2 µM (top of the series)) is -7.16% (inactive); in assay [1] (at 38 µM (top of the series)) it was 2.24% (inactive); in [14], -8.39% (inactive). For the same compound, the Potency in [2] is 15.8 µM (active); in assay [4], > 46 µM (inactive) and > 20.6 µM (inactive); in [5], > 46 µM (inactive) and > 20.6 µM (inactive). Moreover, the activity, negative = inhibition in assay [3] (at 17.2 µM (top of the series)) is 10.1% (inactive); in assay [3] (at 38 µM (top of the series)), -6.11% (inactive). In addition, the Potency result in [6], in [7], in assay [9], in assay [10], in assay [11] and in [15] was “inactive” in each case. Further, the result in assay [8], in assay [12] and in assay [13] was inactive. Moreover, the max response in [14] (setting [28]) was -13.5%; in assay [14] (setting [29]), -22.1%.
For `CCOC(=O)C1CSC(Cc2ccc(OCc3ccc([N+](=O)[O-])cc3)cc2)N1` (configuration not stated), the Potency in assay [9] was 15.8 µM (active). Also, the Potency entry in assay [16], in [15] and in assay [17] was “inactive” each time.
In the case of `COc1ccccc1N1CCN(C[C@@H](O)COc2cccc3ccccc23)CC1`, the activity change, negative = inhibition in assay [1] (at 17.2 µM (top of the series)) was 4.94% (inactive); in [1] (at 38 µM (top of the series)), 2.88% (inactive); in [18] (at 17.2 µM (top of the series)) it was -8.94% (inactive); in assay [18] (at 38 µM (top of the series)), -1.67% (inactive); in [14] it was -0.494% (inactive). Further, the Potency in [2] was 20 µM (active) and 31.6 µM (active); in [4], > 46 µM (inactive) and > 20.6 µM (inactive); in assay [5], > 46 µM (inactive) and > 20.6 µM (inactive); in assay [20], 794 nM (active) and 316 nM (active) and 126 nM (active); in assay [10], 6.31 µM (active) and 7.94 µM (active) and 1.58 µM (active). The activity, negative = inhibition in [3] (at 17.2 µM (top of the series)) is -4.93% (inactive). Besides, the Potency result in assay [6], in assay [7], in assay [19], in assay [16], in [21] and in assay [22] was “inactive” throughout. Also, the Potency entry in assay [11], in assay [24], in assay [25] and in assay [15] was “inactive” in each case. The call in assay [8], in assay [12], in assay [23], in assay [13], in assay [26] and in [27] was inactive. Besides, the figures for the max response in assay [14] (setting [28]) and in assay [14] (setting [29]) were -0.0145% and -0.579%, respectively.
